Compound activity (PubChem)
Sampled rows, rich in hits. Any-hit rate of the full collection: about 21%.
NS1 function inh: inhibitors of influenza NS1 protein function | Potency, µM (highest dose often 46.1 µM), inactives show at the top dose activity, positive = more growth | 270,000 tested, 0.4% active | AID 2326; calls by dose curve; note: potency is the fitted concentration of half-maximal effect; actives are rising curves; nearly all actives have a fitted effect of over 50% in size
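S. cerevisiae expressing influenza A NS1, grown in glucose, washed, then diluted 1:100 into pH 6.0 -URA galactose medium with 23 nl compound. Growth recovery read as OD600; NS1-free strain serves as control.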
SARS PLpro yeast-1: SARS-CoV PLP inhibition in yeast | S. cerevisiae expressing SARS-CoV PLpro, growth rescue | Potency, µM (top dose mostly 32.9 µM), inactives show top-dose activity, positive = growth rescue, most hits filed as activators | 330,000 tested, 0.19% active | AID 485353; calls by dose curve; note: potency is the fitted concentration of half-maximal effect; 0% is about no effect; nearly all actives have a fitted effect of over 55% in size
Pf growth 48h: inhibits P. falciparum growth in the first generation, 48 h; P. falciparum luciferase growth in erythrocytes, 48 h; Potency, µM (highest dose often 28.7 µM), for the others: top-dose activity change, negative = inhibition, hits mostly inhibitors; 310,000 tested, 5.9% active; AID 504832; note: potency is the fitted concentration of half-maximal effect; % is set by controls: 0 for no effect and ±100 for the full control effect
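Here the parasites carry a stable luciferase gene and grow inside erythrocytes in Albumax-based RPMI medium with compound for one erythrocytic cycle. Activity is scored as loss of luminescent signal.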
Shiga inhibitor: Shiga toxin inhibition; AID 2315; inhibition, % at 38.7 µM; 290,000 tested, 9.2% active; Vero cells, Shiga toxin protein synthesis inhibition reporter; in the data active = inhibition mostly above about 28%, no sharp cut-off; inactive = mostly below about 43%; note: 0% is about no effect
Pf growth 96h: inhibits malaria parasite growth, 96 h. P. falciparum luciferase reporter growth, 96 h. Potency, µM (doses to about 28.7 µM), for the others: at the top dose activity change, negative = inhibition, usual class: inhibitors. 320,000 tested, 6.9% active. AID 504834; note: potency is the fitted concentration of half-maximal effect; % is set by controls: 0 for no effect and ±100 for the full control effect
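Erythrocytes infected with luciferase-expressing P. falciparum were dispensed at 2% hematocrit and 0.05% parasitemia (final), then incubated with compounds 96 hours at 37 C in 5% CO2. Luminescence after detection reagent addition reported growth.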
CHX counter: affects cycloheximide protein synthesis inhibition readout, counter-screen | AID 2314 | max response, % | 300,000 tested, 12% active | cell reporter, cycloheximide protein synthesis inhibition counterscreen; in the data active = max response mostly above about 13%, no sharp cut-off; inactive = mostly below about 14%; note: read at 38.3 µM for the half of the compounds with a filed dose; 0% is about no effect
SARS PLpro yeast-2: Validates SARS-CoV PLpro inhibitor hits in yeast | calls only | yeast expressing SARS-CoV PLpro, growth phenotype rescue | shares compounds with SARS PLpro yeast-1 | AID 652038 | 1,000 tested, 19% active; call rule not given here
* = called active by the depositor; i = inactive; ? = inconclusive; / = no result shown; + = active, no number. Unless noted, calls come from the whole dose curve; as a rule, active = well fitted inhibition curve with a large enough effect; inconclusive = small, poorly fitted or top-dose-only effect, or another doubt; inactive = no such curve, though single readings can be large or run the other way.

SMILES | NS1 function inh | SARS PLpro yeast-1 | Pf growth 48h | Shiga inhibitor | Pf growth 96h | CHX counter | SARS PLpro yeast-2
CC(=O)Nc1cccc(-c2nnc(-c3ccccc3)o2)c1 | -26.9% | ? | 27.6% | 106.1* | / | 45.1* | ?
CCCCC(=O)NC(c1ccccc1)c1ccc2cccnc2c1O (stereo not drawn) | 2.4% | 4.47µM* | ? | -5.6 | ? | -1.5 | i
Oc1ccc(/C=N/Nc2cc(N3CCCC3)nc(N3CCCC3)n2)cc1O | ? | ? | ? | -15.6 | ? | -2.3 | i
COc1cc2nc(N3CCN(C(=O)C4CCCO4)CC3)nc(N)c2cc1OC (stereo not drawn) | 5.4% | -3.8% | ? | -6.9 | -11.8% | -6.8 | /
CCc1c(C)nc2ccc(Br)cc2c1Cl | 6.9% | -3.6% | 2.1% | 23.0 | 15.5% | 13.2 | /
O=C(c1ccc(O)c(Cl)c1)N1CCN(S(=O)(=O)c2ccccc2)CC1 | 8.6% | ? | -6.3% | 2.9 | -2.2% | -2.5 | i
Oc1c(C(Nc2cccc(C(F)(F)F)c2)c2cccnc2)ccc2cccnc12 (stereo not drawn) | -16.5% | ? | 9.28µM* | -4.9 | 3.7µM* | -1.8 | i
Cc1[nH]n(-c2cccc3ccccc23)c(=O)c1/C=N/NC(=O)c1cccc([N+](=O)[O-])c1 | ? | ? | ? | 15.8 | 46.6% | -2.0 | +
C/C(=N\NC(=O)c1ccc(CSc2nncn2C)cc1)c1ccc2ccccc2c1 | -4.3% | ? | -9.5% | 2.6 | -30.1% | -2.1 | i
Cc1ccc(Nc2nnc(SC(C)C(=O)Nc3c(C)n(C)n(-c4ccccc4)c3=O)s2)cc1 (stereo not drawn) | 23.7% | 2.82µM* | -20.3% | -7.6 | -0.3% | -1.5 | i
Cc1nnc(SCC(=O)NNC(=O)C(C)C)[nH]c1=O | 5.1% | 22.4µM* | 18.0% | -2.3 | 11.7µM* | 3.0 | i
CCOc1ccccc1NC(=S)Nc1ccccc1F | -1.0% | ? | 0.9% | 9.7 | 13.1µM* | 5.0 | i
COCCNc1nc(N)c([N+](=O)[O-])c(NC2CCCCC2)n1 | -5.2% | -3.4% | ? | -5.0 | ? | -4.9 | /
CCN(CC)CCN(C(=O)c1c(F)cccc1F)c1nc2cc(C)cc(C)c2s1 | / | -5.8% | ? | -11.9 | ? | -3.2 | /
COc1ccccc1[C@@H]1C(c2ccccc2)=NN(c2ccc(Br)cc2)[C@H]1C(=O)N1CCOC1=O | / | 17.3% | / | 44.9 | / | -0.8 | /
CC(=O)c1cccc(NC(=O)CSc2ccc(-c3ccccn3)nn2)c1 | -116.7% | ? | ? | 16.8 | ? | 7.5 | +
Cn1cc2cc([N+](=O)[O-])ccc2n1 | / | -0.7% | 20.7% | 12.8 | 29.3% | 9.1 | /
CCn1nc(C)c(/C=C/C(=O)Nc2ccc(C)cc2C)c1C | -0.2% | ? | ? | -2.8 | ? | -1.8 | i
CCc1ccc(OCc2nnc(SCCN3CCOCC3)n2CC)cc1 | -13.6% | ? | -28.5% | -4.9 | / | -2.8 | i
O=C(Nc1ccc(N2CCN(C(=O)c3ccccc3)CC2)cc1)c1cccs1 | -9.2% | -3.2% | -13.5% | 30.0 | 27.2% | 4.0 | /
COCC1CCN(C(=O)c2ccc(OC3CCN(Cc4ccccn4)CC3)cc2)C1 (stereo not drawn) | 11.0% | -2.1% | 2.1% | -30.0 | ? | 5.1 | /
CC1CCCCC1NC(=O)CN1C(=O)CSc2cc(S(=O)(=O)N3CCCCCC3)ccc21 (stereo not drawn) | -1.5% | 8.4% | ? | 14.9 | ? | -3.4 | /
COc1ccc(C(CC(=O)NC(C)c2ccc(-c3ccccc3)cc2)NC(C)=O)cc1 (stereo not drawn) | -6.0% | 4.7% | -12.3% | 6.9 | 1.0% | -4.1 | /
Cc1ccccc1C(=O)Nc1ccnn1C1CCN(Cc2cnn(C(C)C)c2)CC1 | 15.0% | 0.1% | ? | 11.6 | ? | 9.9 | /
COCC1CCCCN1Cc1cn[nH]c1-c1ccc(OC)cc1OC (stereo not drawn) | 0.8% | -0.3% | 14.2% | -5.6 | ? | -2.0 | /
CC1CCCCC1NC(=O)NC(=O)CCl (stereo not drawn) | 1.7% | ? | 8.28µM* | -1.2 | ? | 0.2 | +
COc1ccc2[nH]c(=O)c(CN(Cc3ccccc3OC)Cc3nnnn3CC3CCCO3)cc2c1 (stereo not drawn) | -31.6% | 3.4% | ? | -31.3 | 42.2% | -2.7 | /
O=C(CCNC(=O)c1ccccc1Cl)Nc1ccc(Cl)c(C(F)(F)F)c1 | -17.0% | 3.55µM* | 44.0% | -6.8 | ? | 3.9 | i
